From PubChem
An excerpt weighted towards active compounds, which were near 14% of everything screened.
Marburg entry inh: qHTS for inhibitors of binding or entry into cells for Marburg Virus | 300,000 tested, 1.8% active | Marburg virus pseudotyped entry inhibition, cell reporter | Potency, µM (highest dose often 37.8 µM), without a hit: top-dose activity change, negative = inhibition, usual class: inhibitors; calls by dose curve; tested in HEK293 cells; note: potency is the fitted concentration of half-maximal effect
Lassa entry inh: qHTS for Inhibitors of binding or entry into cells for Lassa Virus. 300,000 tested, 1.2% active. Potency, µM (doses to about 37.9 µM), inactives show top-dose activity change, negative = inhibition, usual class: inhibitors. Lassa virus pseudotype entry inhibition, cell reporter; calls by dose curve; tested in HEK293 cells; note: potency is the fitted concentration of half-maximal effect; nearly all actives have a fitted effect of over 50% in size
HCMV inh: qHTS Assay for inhibitors of the human cytomegalovirus (HCMV). 410,000 tested, 4.5% active. AID 1259415, 2018. activity change, negative = inhibition, % at 57.5 µM. HFF cells, HCMV-luciferase reporter, 72 h; hits give low values; in the data active = activity change below about -60%; inconclusive = no clear call, values can overlap the other calls; inactive = above about -39%
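After 16 h attachment at 37C, HFF cells received test compound and HCMV-luciferase (1 PFU/cell); reporter luminescence read 72 h later, data normalized against buffer-only and known inhibitor Salinomycin.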
HCV inhibitor: qHTS Assay for Inhibitors of Hepatitis C Virus (HCV). Huh7.5.1 HCVcc-Cre infection, luciferase reporter, 44 h. AID 651820, 2012. 340,000 tested, 3.4% active. Potency, µM (top dose mostly 41.8 µM), for inactives: at the highest dose activity change, negative = inhibition, most hits filed as inhibitors; note: potency is the fitted concentration of half-maximal effect
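A cell-based infection assay in which seeded cells (1,000 per well) receive test compound after 4 h, are inoculated with HCVcc-Cre at approximately 0.5 moi, and are incubated 44 h before luminescence detection.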
Pf growth 96h: Primary qHTS for delayed death inhibitors of the malarial parasite plastid, 96 hour incubation; Potency, µM (top dose mostly 28.7 µM), for the others: at the top dose activity change, negative = inhibition, actives largely listed as inhibitors; P. falciparum luciferase reporter growth, 96 h; 320,000 tested, 6.9% active; note: potency is the fitted concentration of half-maximal effect
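Parasite growth measured via integrated firefly luciferase reporter in P. falciparum. Infected erythrocytes at 2% hematocrit, 0.05% parasitemia final were treated 96 hours at 37 C under 5% CO2, and luminescence was read.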
Pf growth 48h: Primary qHTS for delayed death inhibitors of the malarial parasite plastid, 48 hour incubation; Potency, µM (top dose mostly 28.7 µM), without a hit: top-dose activity change, negative = inhibition, actives largely listed as inhibitors; P. falciparum luciferase growth in erythrocytes, 48 h; 310,000 tested, 5.9% active; AID 504832, 2011; note: potency is the fitted concentration of half-maximal effect
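In quantitative HTS format, infected erythrocytes bearing luciferase-reporter parasites were treated for a single generation at 37 C. Luminescence after adding detection reagent served as the growth measure.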
* = called active by the depositor; ? = inconclusive; nt = no result given; [ ] = remark or other dose. Unless noted, calls come from the whole dose curve; as a rule, active = well fitted inhibition curve with a large enough effect; inconclusive = small, poorly fitted or top-dose-only effect, or another doubt; inactive = no such curve, though single readings can be large or run the other way. % is set by controls: 0 for no effect and ±100 for the full control effect.

SMILES | Marburg entry inh | Lassa entry inh | HCMV inh | HCV inhibitor | Pf growth 96h | Pf growth 48h
CCOc1cc(/C=N/NC(N)=O)cc(Br)c1OCC(=O)Nc1cccc2ccccc12 | -17% | -21% | 37 | 18µM* | ? | nt
CCN1C(=O)[C@H]2[C@@H](c3ccc(-c4ccc5c(c4)OCO5)c(OC)c3)N[C@@](CC(C)C)(C(=O)OC)[C@H]2C1=O | nt | nt | -10 | -21% | 13µM* | 6.6µM*
CC1=C(C(=O)N(C(C)C)C(C)C)CC(CC(=O)NCCCCc2ccccc2)C(=O)N1Cc1ccc(F)cc1 (stereo not drawn) | nt | nt | -38 | nt | nt | nt
Cc1cc(C)n2nc(SC(C)C(=O)N3CCC4(CC3)OCCO4)nc2n1 (stereo not drawn) | 4% | 24%[14.3 µM] | -5 | nt | -27% | 2.6µM*
O=C(NCCc1ccccc1)c1ccc2c(c1)OCCCO2 | ? | ? | -93* | 10% | -38% | -40%
O=C(c1ccccc1Cl)N1CCN(S(=O)(=O)c2cccs2)CC1 | 2% | 17% | 21 | nt | 28% | 12%
CNC(=O)Cn1nc(-c2ccc(C)c(S(=O)(=O)N(C)C)c2)c2ccccc2c1=O | -12% | 11% | 35 | 18% | 9.3µM* | -12%
O=C(Nc1ccc2c(c1)CCC2)c1ccc(F)cc1 | 11µM* | ? | 51 | ? | -51% | -20%
COc1ccc(-c2nnc(SCC(=O)Nc3ccc(C)c(C)c3)s2)cc1 | nt | -17%[46.1 µM] | -6 | nt | nt | nt
O=C(c1ccc2c(c1)OCO2)N1CCC2(CC1)Oc1ccc(F)cc1C(=O)C21CC(c2ccc(Cl)cc2)=NO1 (stereo not drawn) | nt | nt | 0 | 10µM* | -4% | -22%
Cc1nnc(SCC(=O)NCc2ccc(N(C)C)cc2)c2nn(-c3ccccc3)c(C)c12 | nt | -7%[46.1 µM] | -27 | nt | nt | nt
Cc1ccccc1NC(=S)NC(NC(=O)COc1ccccc1)C(Cl)(Cl)Cl (stereo not drawn) | ? | -10% | -8 | 1% | ? | -13%
C#CCOCCOCCOCCNc1nc(N2CCN(C(=O)[C@H]([C@@H](C)CC)n3cc(CCC(=O)O)nn3)CC2)nc(N2CCN(C(=O)[C@H](CCCCN)n3cc(CCCC)nn3)CC2)n1 | nt | nt | 13 | -21%[8.37 µM] | nt | nt
CCOC(=O)C1CCN(C(=O)c2ccc(S(=O)(=O)Nc3ccccc3Cl)cc2)CC1 | -17% | ? | -6 | -10% | -6% | -12%
COc1ccc(-c2cnnc(N/N=C/c3c(C)nn(-c4ccccc4)c3Cl)n2)cc1 | ? | ? | -31 | -12% | ? | -25%
CC(=O)c1sc(NC(=O)CCc2ccccc2)nc1C | nt | nt | -32 | nt | nt | nt
COc1ccc(C(=O)N/N=C(/C)c2cccc(NC(=O)c3ccncc3)c2)cc1OC | nt | nt | -28 | -25% | ? | -2%
O=C(Nc1ccc(C(F)(F)F)cc1)c1cccn(Cc2ccc3c(c2)OC(F)(F)O3)c1=O | ? | -12% | -98* | 10µM* | 21% | -4%
COc1ccc(Cl)cc1NC(=O)C(C)n1c(=O)cc(C(F)(F)F)c2c(C)nn(C)c21 (stereo not drawn) | nt | -1%[46.1 µM] | 0 | nt | nt | nt
CC(=O)C1=C(C)Nc2ncnn2C1c1ccccc1 (stereo not drawn) | 10%[46.1 µM] | ? | -2 | 17% | 0.33µM* | 32%
CC1CCN(CC(=O)N2c3ccccc3CCc3ccccc32)CC1 | ? | -10% | -19 | -4% | 25% | 15µM*
Cc1ccc2cc(CCNC(=O)CC(C)C)c(=O)[nH]c2c1 | nt | nt | -67* | -1% | ? | 3%
C=CCCC1CN(Cc2ccc(OC)cc2)S(=O)(=O)c2c(cccc2N(C)S(=O)(=O)c2ccc(C)cc2)O1 (stereo not drawn) | nt | nt | -19 | nt | nt | nt
O=C(O)c1cccc(S(=O)(=O)Nc2ccc(S(=O)(=O)N3CCOCC3)cc2)c1 | -3%[46.1 µM] | 2% | -34 | 17% | -16% | 25%
Cc1ccc(NC(=O)C2CCCN2S(=O)(=O)c2ccc3c(c2)CCCC(=O)N3)cc1C (stereo not drawn) | nt | -1%[46.1 µM] | -25 | nt | nt | nt
SMILES | Marburg entry inh | Lassa entry inh | HCMV inh | HCV inhibitor | Pf growth 96h | Pf growth 48h
CN1CCN(CCC=C2c3ccccc3Sc3ccc(S(=O)(=O)N(C)C)cc32)CC1 | nt | nt | -22 | ? | 11µM* | 12µM*
O=C(NC1CC1)c1ccc2sc([C@@H]3O[C@H](CO)[C@H](O)[C@H](O)[C@H]3O)nc2c1 | nt | nt | 12 | nt | nt | nt
Cc1cc(C)c2sc(N(CCCN(C)C)C(=O)c3ccc(S(=O)(=O)N(C)C4CCCCC4)cc3)nc2c1 | ? | ? | -5 | 10µM* | ? | 10µM*
CCn1c(NC(=O)c2ccccc2)nc2ccccc21 | ? | -1% | 52 | 7% | 10µM* | 12µM*
O=C1C=CC2(C=C1)O[C@H](Cc1ccccc1)[C@@H](Cc1ccccc1)O2 | 2.8µM* | 7.1µM* | -99* | 2.5µM* | nt | nt
CCOc1cc(/C=C2/C(=O)ON=C2C)ccc1O | nt | nt | -1 | 7% | 0.093µM* | 12%[0.00184 µM]
CCOC(=O)Cc1csc(NC(=O)CSc2nc(=O)[nH]c3c2CCCC3)n1 | -3% | 3% | -22 | 4% | ? | ?
O=C(CSc1nnc(COc2cccc3cccnc23)o1)c1ccc(F)cc1 | -24% | ? | -17 | 10µM* | 36% | ?
CCCC(c1nnnn1CCC(C)C)N1CCC(C(N)=O)CC1 (stereo not drawn) | 0%[46.1 µM] | 5% | 0 | -4% | 9.3µM* | 12µM*
O=C(CSc1nnc(-c2ccc(O)cc2)o1)c1ccc(Br)cc1 | nt | 0%[46.1 µM] | 5 | nt | nt | nt
O=C(c1ccc2c(=O)n(Cc3ccc4c(c3)OCO4)c(=O)[nH]c2c1)N1CCN(c2ccccc2)CC1 | nt | nt | -14 | 16% | 12µM* | -9%
CC(=O)Nc1ccc(S(=O)(=O)N2CCc3c(Cl)cccc3C2)cc1 | nt | nt | -67* | ? | 15µM* | nt
O=C(Nc1ccc(N2CCOCC2)cc1)c1cc2c(s1)CCCCC2 | ? | -22%[46.1 µM] | -25 | 11µM* | ? | ?
C[N+]12CCC(CC1)[C@H](OC(=O)C(O)(c1ccccc1)c1ccccc1)C2 | 14% | nt | nt | nt | nt | nt
COc1cc2c(cc1OC)CN(c1ncccc1[N+](=O)[O-])CC2 | ? | -1%[46.1 µM] | -27 | -10% | 74% | 49%
